The results in this text go back to PubChem BioAssay (NCI).

The structures appear in SMILES notation. Compounds without any hit were thinned out: in the full panel of roughly 83,000, 20% have a hit.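 Testing used 96-well plates and a 48-hour single-concentration exposure. Example: -40 means 40% of the starting cells died.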 A number with no mark means an inactive call. Calls of active or inactive are those of the source. How the source made its calls: active means growth percent below 10; inactive means the rest.

Holding throughout (test): NCI-60 one-dose screen, 48 h (100 = growth as untreated, 0 = no growth, -100 = all killed)
One assay concerns RPMI-8226 leukemia. The note with it: 10 µM.
For a further assay, the system named is OVCAR-8 ovarian. Particulars: 10 µM.
In a further assay the test system is OVCAR-5 ovarian. The note with it: 10 µM.
The subject of another assay is OVCAR-4 ovarian. Particulars: 10 µM.
The next assay deals with SK-OV-3 ovarian. Particulars: 10 µM.
The next assay deals with IGROV1 ovarian. The note with it: 10 µM.
The next assay concerns OVCAR-3 ovarian. The note with it: 10 µM.
A further assay deals with HS 578T breast. The note with it: 10 µM.
For another assay, the system named is NCI/ADR-RES ovarian. Particulars: 10 µM.
Another assay relates to MDA-MB-435 melanoma. Particulars: 10 µM.
The next assay relates to SW-620 colon. Particulars: 10 µM.
For a further assay, the system named is MCF7 breast. The note with it: 10 µM unless noted.
In another assay the test system is HCT-116 colon. Particulars: 10 µM.
A further assay relates to HCC-2998 colon. The note with it: 10 µM.
The next assay relates to KM12 colon. The note with it: 10 µM.
Another assay relates to BT-549 breast. The note with it: 10 µM.
Another assay relates to T-47D breast. Particulars: 10 µM.

Take `CN(C)CCN(C)CC(C)(C)C(=O)/C=C/c1ccc(Cl)cc1`: the growth in the assay on RPMI-8226 leukemia was -24.1% (active); with OVCAR-8 ovarian it was -35.4% (active); in the assay with OVCAR-5 ovarian, 3.63% (active); in the assay with OVCAR-4 ovarian it was 7.86% (active); in the assay on SK-OV-3 ovarian it was 5.56% (active); with IGROV1 ovarian, 15.6%. Besides, the growth is 10.4% in the assay with OVCAR-3 ovarian; -4.14% (active) with HS 578T breast; -36.1% (active) in the assay on NCI/ADR-RES ovarian; 0.434% (active) in the assay with MDA-MB-435 melanoma; -24.2% (active) with SW-620 colon; -8.84% (active) with MCF7 breast. In addition, the growth with HCT-116 colon is -92.1% (active); in the assay with HCC-2998 colon, -92.9% (active); in the assay on KM12 colon, -23.7% (active).

In the case of `COc1ccc(-c2cc(-c3cc(-c4ccc(OC)cc4)nc(N)n3)nc(N)n2)cc1`, the growth with RPMI-8226 leukemia is 99.5%; in the assay with OVCAR-8 ovarian, 99.1%; in the assay with OVCAR-5 ovarian, 93.5%; with OVCAR-4 ovarian it was 99.6%; in the assay with SK-OV-3 ovarian, 106%; in the assay with IGROV1 ovarian, 109%. For the same compound, the growth in the assay with OVCAR-3 ovarian was 107%; in the assay on NCI/ADR-RES ovarian, 100%; in the assay with BT-549 breast, 95.2%; with MDA-MB-435 melanoma, 97.5%; in the assay with SW-620 colon, 97.5%; in the assay on MCF7 breast it was 91.2%. In addition, the growth is 103% with HCT-116 colon, 112% with HCC-2998 colon and 101% in the assay with KM12 colon.

As to `CC(C)C1CCCCC1O` (stereo unspecified), the growth with RPMI-8226 leukemia is 105%; in the assay on OVCAR-8 ovarian it was 109%; with OVCAR-5 ovarian it was 91%; in the assay with OVCAR-4 ovarian, 118%; in the assay with SK-OV-3 ovarian it was 109%; in the assay with IGROV1 ovarian, 130%. In addition, the growth in the assay with OVCAR-3 ovarian was 117%; in the assay with NCI/ADR-RES ovarian it was 104%; in the assay on T-47D breast, 107%; with BT-549 breast, 105%; with MDA-MB-435 melanoma, 100%; with SW-620 colon, 107%. Further, the growth with MCF7 breast was 107%; in the assay with HCT-116 colon, 109%; in the assay on KM12 colon, 107%.

`COc1cc(C2NC(=O)C(C#N)=C(Nc3cccc(C)c3)S2)ccc1O` (stereo unspecified): the growth in the assay with RPMI-8226 leukemia was 81.4%; with OVCAR-8 ovarian, 105%; in the assay with OVCAR-5 ovarian, 111%; with OVCAR-4 ovarian, 102%; with SK-OV-3 ovarian, 103%; in the assay with OVCAR-3 ovarian it was 106%. Besides, the growth was 96.5% in the assay on HS 578T breast; 110% in the assay with NCI/ADR-RES ovarian; 93.5% in the assay on T-47D breast; 101% in the assay on BT-549 breast; 104% in the assay on MDA-MB-435 melanoma; 104% with SW-620 colon. Besides, the growth with MCF7 breast was 92.9%; in the assay with HCT-116 colon, 103%; with HCC-2998 colon, 106%; with KM12 colon, 104%.

Take `CS(=O)CC1=NC(=N)N=C1CS(C)=O` (stereo unspecified): the growth with RPMI-8226 leukemia was 107%; in the assay with OVCAR-8 ovarian, 99.9%; in the assay with OVCAR-5 ovarian it was 111%; with OVCAR-4 ovarian, 103%; in the assay on SK-OV-3 ovarian it was 108%; in the assay on IGROV1 ovarian, 113%. Also, the growth in the assay on OVCAR-3 ovarian is 118%; in the assay with NCI/ADR-RES ovarian, 103%; in the assay with BT-549 breast, 110%; with MDA-MB-435 melanoma, 109%; with SW-620 colon, 108%; in the assay on MCF7 breast it was 95%. Moreover, the growth is 102% in the assay on HCT-116 colon, 104% with HCC-2998 colon and 108% with KM12 colon.

For the compound `N#CCCc1ccc(O)cc1`, the growth in the assay on RPMI-8226 leukemia was 102%; with OVCAR-8 ovarian it was 93.9%; with OVCAR-5 ovarian, 95.6%; with OVCAR-4 ovarian it was 111%; with SK-OV-3 ovarian, 106%; with IGROV1 ovarian, 116%. The growth with OVCAR-3 ovarian is 110%; with NCI/ADR-RES ovarian, 116%; in the assay on T-47D breast it was 101%; in the assay on BT-549 breast, 114%; in the assay with MDA-MB-435 melanoma it was 99.8%; in the assay with SW-620 colon, 102%. Also, the growth is 98.4% with MCF7 breast, 116% in the assay on HCT-116 colon, 115% in the assay on HCC-2998 colon and 114% in the assay on KM12 colon.

For the compound `Cc1c(O)cnc2nn(-c3ccccc3)c(=N)n12`, the growth in the assay on RPMI-8226 leukemia was 113%; in the assay with OVCAR-8 ovarian it was 103%; with OVCAR-5 ovarian, 106%; in the assay with OVCAR-4 ovarian, 95.8%; in the assay with SK-OV-3 ovarian, 108%; in the assay with IGROV1 ovarian, 113%. Besides, the growth is 113% with OVCAR-3 ovarian; 108% with NCI/ADR-RES ovarian; 100% with T-47D breast; 108% with BT-549 breast; 107% with MDA-MB-435 melanoma; 102% in the assay with SW-620 colon. The growth in the assay with MCF7 breast was 97.5%; in the assay on HCT-116 colon it was 101%; in the assay with HCC-2998 colon it was 98.4%; with KM12 colon, 95.8%.

Consider `O=C(CCNNC(=O)c1ccncc1)NCc1ccccc1`, for which the growth with RPMI-8226 leukemia is 87.2%; with OVCAR-8 ovarian, 100%; with OVCAR-5 ovarian, 105%; with OVCAR-4 ovarian it was 96.3%; with SK-OV-3 ovarian, 104%; in the assay with IGROV1 ovarian it was 92.3%. The growth in the assay with OVCAR-3 ovarian was 102%; with NCI/ADR-RES ovarian it was 96.5%; in the assay on T-47D breast it was 94.4%; in the assay with BT-549 breast, 134%; with MDA-MB-435 melanoma, 95.7%; in the assay on SW-620 colon, 96%. The growth was 89.9% with MCF7 breast, 105% in the assay on HCT-116 colon, 111% in the assay on HCC-2998 colon and 97.5% in the assay with KM12 colon.

As for `COC(=O)Nc1nc2ccc(C(=O)c3ccc(F)cc3)cc2[nH]1`, the growth in the assay with RPMI-8226 leukemia was -27.1% (active); with OVCAR-8 ovarian, 6.47% (active); in the assay with OVCAR-5 ovarian, 27.3%; with OVCAR-4 ovarian it was 55.5%; in the assay on SK-OV-3 ovarian, 42.6%; in the assay on OVCAR-3 ovarian, -74.4% (active). Besides, the growth with HS 578T breast is -5.44% (active); in the assay on NCI/ADR-RES ovarian it was -5.09% (active); with T-47D breast it was 112%; with BT-549 breast, 32%; in the assay with MDA-MB-435 melanoma, -60.2% (active); in the assay on SW-620 colon it was 24.8%. For the same compound, the growth is 15.6% in the assay on MCF7 breast, 14.2% in the assay with HCT-116 colon, 16.1% with HCC-2998 colon and -4.55% (active) in the assay with KM12 colon.

Regarding `Cc1cc2nc(CC(=O)c3cccc([N+](=O)[O-])c3)c(=O)[nH]c2cc1C`, the growth was 88.4% in the assay on RPMI-8226 leukemia; 92.7% in the assay with OVCAR-8 ovarian; 92.1% in the assay with OVCAR-5 ovarian; 89.4% with OVCAR-4 ovarian; 108% in the assay on SK-OV-3 ovarian; 91.4% in the assay with IGROV1 ovarian. For the same compound, the growth in the assay with OVCAR-3 ovarian is 102%; in the assay with HS 578T breast, 72.6%; in the assay on NCI/ADR-RES ovarian it was 83.9%; with BT-549 breast, 87%; in the assay with MDA-MB-435 melanoma it was 93.9%; with SW-620 colon, 93.7%. Also, the growth in the assay on MCF7 breast is 74.8%; in the assay on HCT-116 colon it was 54.8%; in the assay with HCC-2998 colon, 89.9%; with KM12 colon it was 86.6%.
